{"source": "PubChem BioAssay AID1745848", "about": "(National Center for Advancing Translational Sciences (NCATS), 2022)", "note": "Among all 2,100 compounds or so, about 940 (45%) were called active. About 48% were inconclusive and are not listed. Calls follow the shape of the dose curve; as a rule, active = well fitted inhibition curve with a large enough effect; inconclusive = small, poorly fitted or top-dose-only effect; inactive = no such curve, though single readings can be large or run the other way. The set was probably picked from earlier hits. Some of the results follow. Potency is read from the fitted curve at half-maximal effect."}
{"assay": "Confirmatory qHTS for Inhibitors of ATXN expression; also: nearly all actives have a fitted effect of over 65% in size", "settings": "ATXN2-luciferase reporter cells, luminescence, 24 h; series mostly up to 11.5 µM", "method_in_brief": "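A titration, incubated 24 h with reporter cells expressing ATXN2-luciferase. Luminescence (SteadyGlo) gives ATXN2 expression, multiplexed GF-AFC fluorescence gives viability; normalised to DMSO and medium-only wells.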"}
{"smiles": "C(=N\\Nc1ccc2nncn2n1)/c1ccccn1", "Potency": "17.8 µM (active)"}
{"smiles": "CCc1ccc(NC(=O)COc2ccc(/C=C(/C#N)c3nc4ccccc4[nH]3)cc2OC)cc1", "Potency": "3.55 µM (active)"}
{"smiles": "O=c1cc(N2CCN(c3cccc(Cl)c3)CC2)[nH]c(=O)n1C1CCCCC1", "Potency": "0.355 µM (active)"}
{"smiles": "C/C(=C\\C(=O)c1ccc(Br)cc1)NNC(=O)c1ccc(O)cc1", "Potency": "14.1 µM (active)"}
{"smiles": "O=C(N/N=C/c1c(O)ccc2ccccc12)c1cccc(C(F)(F)F)c1", "Potency": "1 µM (active)"}
{"smiles": "O=S(=O)(c1ccc2nc(COc3ccc(Cl)cc3Cl)[nH]c2c1)N1CCOCC1", "Potency": "inactive"}
{"smiles": "COc1ccc(CC2C(=O)NC(C)C(=O)N(C)C3Cc4ccc(cc4)Oc4cc(ccc4O)CC(C(=O)NC(C)C(=O)NC(C)C(=O)N2C)N(C)C3=O)cc1", "note": "(configuration not stated)", "Potency": "0.251 µM (active)"}
{"smiles": "O=C(NNC(=O)C12CC3CC(CC(C3)C1)C2)c1ccccn1", "Potency": "8.91 µM (active)"}
{"smiles": "Cc1cc(C(=O)N/N=C/c2cc(Br)ccc2OC(=O)c2ccccc2Cl)n[nH]1", "Potency": "3.98 µM (active)"}
{"smiles": "CN(CC(=O)Nc1cccc(F)c1)CC(=O)Nc1cccc2ccccc12", "Potency": "inactive"}
{"smiles": "Cc1ccc2ccc3cccnc3c2n1", "Potency": "4.47 µM (active)"}
{"smiles": "COCc1ccc(CN2CCC(C(=O)Nc3cccc(-c4cccc(Cl)c4)c3)CC2)o1", "Potency": "25.1 µM (active)"}
{"smiles": "O=C(NCc1ccco1)c1ccc(-c2cccc(Cl)c2)o1", "Potency": "inactive"}
{"smiles": "O=C(CCCC(=O)Nc1cccc(Br)c1)N/N=C/c1cc([N+](=O)[O-])ccc1O", "Potency": "3.16 µM (active)"}
{"smiles": "CN1CCN(C(c2ccc(C(F)(F)F)cc2)c2ccc3cccnc3c2O)CC1", "note": "(configuration not stated)", "Potency": "7.94 µM (active)"}
{"smiles": "CC1CCCCN1S(=O)(=O)c1ccc(C(=O)Nc2nnc(-c3ccccc3Cl)o2)cc1", "note": "(configuration not stated)", "Potency": "2.51 µM (active)"}
{"smiles": "O=C1N(c2ccccc2)C[C@@H]2C[C@@H](c3cc4ccccc4o3)N3CCC[C@@]123", "Potency": "0.316 µM (active)"}
{"smiles": "O=C(CN1C(=O)c2ccccc2S1(=O)=O)c1ccc(O)c(O)c1", "Potency": "inactive"}
{"smiles": "CC(=O)NC(c1ccco1)c1ccc2cccnc2c1O", "note": "(configuration not stated)", "Potency": "1.41 µM (active)"}
{"smiles": "O=C(Nc1ccc(CN2CCCCC2)cc1)Nc1ccc(Br)cc1Cl", "Potency": "25.1 µM (active)"}
{"smiles": "Oc1[nH]c2ccc(Br)cc2c1N=NC(=S)N1CCOCC1", "Potency": "0.631 µM (active)"}
{"smiles": "COc1cccc(/C=N/Nc2ncnc3c2ncn3Cc2ccccc2)c1O", "Potency": "0.708 µM (active)"}
{"smiles": "O=C(OCCN1C(=O)c2cccc3c(N4CCOCC4)ccc(c23)C1=O)c1ccccc1Cl", "Potency": "5.01 µM (active)"}
{"smiles": "COc1ccc(/C(C)=N/NC(=O)c2cccc(S(=O)(=O)N3CCCC3)c2)c(O)c1", "Potency": "3.55 µM (active)"}
{"smiles": "Cc1nnc(N/N=C/c2ccccn2)[nH]c1=O", "Potency": "1.41 µM (active)"}
{"smiles": "CC(C)c1ccc(S(=O)(=O)c2cc3cc(Br)ccc3oc2=O)cc1", "Potency": "25.1 µM (active)"}
{"smiles": "O=[N+]([O-])c1ccc(O)c(/C=N\\N=C2c3ccccc3-c3ccccc32)c1", "Potency": "3.98 µM (active)"}
{"smiles": "Clc1ccc(SCc2cc(N3CCOCC3)nc(-c3ccccn3)n2)cc1", "Potency": "5.01 µM (active)"}
{"smiles": "CN(c1ccccc1)S(=O)(=O)c1ccc(C(=O)Nc2nnc(-c3ccc(F)cc3)o2)cc1", "Potency": "15.8 µM (active)"}
{"smiles": "O=C(CCCN1C(=O)/C(=C/c2ccccc2Cl)SC1=S)NNC(=O)c1ccc(Cl)cc1Cl", "Potency": "1.58 µM (active)"}
{"smiles": "CC(C)C1Cc2c(sc3[nH]c(=S)n(Cc4ccccc4)c(=O)c23)CO1", "note": "(configuration not stated)", "Potency": "12.6 µM (active)"}
{"smiles": "CCc1nnc(NC(=O)c2ccc(S(=O)(=O)N(C)Cc3ccccc3)cc2)o1", "Potency": "20 µM (active)"}
{"smiles": "COc1cc(OC)c(OC)cc1/C=C1\\CCC/C(=C\\c2cc(OC)c(OC)cc2OC)C1=O", "Potency": "3.98 µM (active)"}
{"smiles": "COC(=O)c1ccc2c(c1)C(C)(C)C(/C=C/c1ccc(OC)c(OC)c1OC)=[N+]2C", "Potency": "3.55 µM (active)"}
{"smiles": "CC(=O)Nc1cc(-c2ccc(C(=O)NC3CC3)cc2)cn2c(-c3cccc(C(C)=O)c3)cnc12", "Potency": "inactive"}
{"smiles": "Cn1nccc1C(=O)N1CCCC(C(=O)c2cccc3ccccc23)C1", "note": "(configuration not stated)", "Potency": "inactive"}
{"smiles": "O=C(CCCN1C(=O)S/C(=C\\c2ccccc2)C1=O)NNC(=O)c1ccccc1O", "Potency": "2.24 µM (active)"}
{"smiles": "CCOC(=O)COc1ccc(Br)cc1/C=C/c1[nH]c(=O)[nH]c(=O)c1[N+](=O)[O-]", "Potency": "inactive"}
{"smiles": "COc1ccc(/C=C2\\CN(Cc3ccccc3)C/C(=C\\c3ccc(OC)c(O)c3)C2=O)cc1O", "Potency": "3.98 µM (active)"}
{"smiles": "COc1ccc(F)cc1-c1cc(NC=O)c2ncc(-c3cccc(C(=O)N(C)C)c3)n2c1", "Potency": "3.55 µM (active)"}
{"smiles": "CCCCOc1ccc(NC2=NC3(CCCC3)N=C(N)N2)cc1", "Potency": "inactive"}
{"smiles": "O=C(Cc1ccc(-c2ccccc2)cc1)Nc1ccccn1", "Potency": "15.8 µM (active)"}
{"smiles": "CCCC(=O)Nc1c(C(=O)OCC)[nH]c2ccccc12", "Potency": "inactive"}
{"smiles": "N#C/C(=C\\c1ccc([N+](=O)[O-])o1)c1nc2ccccc2[nH]1", "Potency": "3.55 µM (active)"}
{"smiles": "Cc1cnc(NC(=O)C2CC(=O)N(c3cccc(Cl)c3)C2)s1", "note": "(configuration not stated)", "Potency": "0.112 µM (active)"}
{"smiles": "Fc1ccc2[nH]c3c(N4CCc5ccccc5C4)ncnc3c2c1", "Potency": "3.98 µM (active)"}
{"smiles": "CCOc1ccc(-n2c(-c3ccccc3)c[n+]3c2CCCCC3)cc1", "Potency": "8.91 µM (active)"}
{"smiles": "CC(C)(C)c1ccc(Oc2ccc(N)cn2)cc1", "Potency": "3.16 µM (active)"}
{"smiles": "CN1CCC(N(C)C(=O)c2ccc(Cl)c(S(=O)(=O)N3CCc4ccccc43)c2)CC1", "Potency": "inactive"}
{"smiles": "O=C(COc1ccc(F)cc1)N/N=C/c1cccc2cccnc12", "Potency": "3.55 µM (active)"}
{"smiles": "Cc1noc2ncnc(N3CCN(c4cccc(Cl)c4)CC3)c12", "Potency": "11.2 µM (active)"}
{"smiles": "CC(=O)Nc1cccc(-c2ccnc3c2CC(C)(C(=O)Nc2cccc(Oc4ccccc4)c2)O3)c1", "note": "(configuration not stated)", "Potency": "25.1 µM (active)"}
{"smiles": "Oc1c(C(c2ccccn2)N2CCC(Cc3ccccc3)CC2)cc(Cl)c2cccnc12", "note": "(configuration not stated)", "Potency": "28.2 µM (active)"}
{"smiles": "O=C(O)CSc1cc(NS(=O)(=O)c2cccc([N+](=O)[O-])c2)c2ccccc2c1O", "Potency": "3.16 µM (active)"}
{"smiles": "O=C(CNc1ccc(F)cc1)N/N=C/c1c(O)ccc2ccccc12", "Potency": "3.16 µM (active)"}
{"smiles": "CCOC(=O)C1CCN(c2ncnc3c2cnn3-c2ccc(Cl)cc2)CC1", "Potency": "1.26 µM (active)"}
{"smiles": "O=C(C(Br)=Cc1ccccc1)c1ccccc1", "Potency": "10 µM (active)"}
